An excerpt weighted towards active compounds, which were near 8% of everything screened.
HT1080-NT tox = kills 2HG-producing HT-1080-NT fibrosarcoma cells | HT-1080-NT fibrosarcoma viability, CellTiter-Glo ATP luminescence, 48 h | Potency, µM (highest dose often 46.1 µM), inactives show at the top dose activity, negative = less viability, usual class: cytotoxic | 1.6% of 360,000 active;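 note: NT is the 2HG producing partner of a matched IDH1 knockdown line; 0% = DMSO-treated cells and -100% = media-only wells without cells; nearly all actives have a fitted effect of over 55% in size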
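HT-1080-NT fibrosarcoma cells (2HG-overproducing), 750 cells/well in RPMI with 5% FBS, dosed after 2 h and incubated 48 h at 37C. CellTiter-Glo luminescence normalized to DMSO and no-cell wells; concentration-response curves fitted and classed.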
KB-3-1 tox = KB-3-1 parental cell cytotoxicity; KB-3-1 viability, CellTiter-Glo ATP luminescence, 72 h; Potency, µM (titrated, usually from 46.1 µM), usual class: cytotoxic; 1.4% of 400,000 active; note: % is set by controls: 0 for no effect and ±100 for the full control effect; nearly all actives have a fitted effect of over 60% in size
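Cells are dispensed, compounds pinned in, plates held at 37 °C for 72 h, then CellTiter-Glo is added and luminescence read after 10 minutes. Cell line: parental KB-3-1 in phenol-red-free DMEM, 10% FBS.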
MCF10A rerep = induces DNA re-replication in MCF 10a normal breast cells. MCF 10A DNA re-replication, Hoechst nuclear intensity, 48 h. Potency, µM (series often up to 46.1 µM), for the others: at the highest dose activity, positive = re-replication, most hits filed as activators. 2.9% of 350,000 active. AID 624296; note: % of control where 0% means no effect; nearly all actives have a fitted effect of over 50% in size
SW480 rerep = DNA re-replication induction in SW480 cells; SW480 DNA re-replication, Hoechst DNA content imaging, 48 h; Potency, µM (top dose mostly 46.1 µM), for inactives: at the top dose re-replication activation, usual class: activators; 1.8% of 340,000 active; note: % of control where 0% means no effect; nearly all actives have a fitted effect of over 55% in size
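Readout is total intensity of Hoechst-stained nuclei, excited at 405 nm and collected at 500-530 nm. Compound treatment lasted 48 hr at 37 C in 5% CO2 before staining.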
KB-V1 MDR tox = KB-V1 MDR subline cytotoxicity | Potency, µM (doses to about 46.1 µM), usual class: cytotoxic | 3.4% of 400,000 active | KB-V1 MDR cells viability, CellTiter-Glo, 72 h; note: % is set by controls: 0 for no effect and ±100 for the full control effect; nearly all actives have a fitted effect of over 60% in size
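KB-V1 cells (P-gp-expressing MDR subline of KB-3-1) in phenol-red-free DMEM with 10% FBS were exposed to library compounds over a concentration series for 72 h at 37 degrees C. Viability read by CellTiter-Glo luminescence; concentration-effect curves fitted after normalization.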
HT1080 IDH1KD tx = toxicity to HT-1080 IDH1 knockdown cells (counter line) | 2% of 360,000 active | AID 686971 | Potency, µM (series often up to 46.1 µM), for inactives: at the highest dose activity, negative = toxicity, usual class: cytotoxic | HT-1080 IDH1 knockdown viability, ATP luminescence, 48 h;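 note: 0% = DMSO wells and -100% = cell-free medium wells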
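HT-1080-IDH1KD cells (IDH1 knocked down), 750/well in RPMI with 5% FBS, treated with compound 48 h at 37 degrees C. Viability by CellTiter-Glo luminescence, normalised to DMSO and no-cell wells; concentration-response curves classed.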
Starred values were filed as active, the others as inactive; i = inactive; u = inconclusive; x = no result given; [ ] = remark or other dose. Calls come from the whole dose curve; as a rule, active = well fitted curve in the direction sought with a large enough effect; inconclusive = small, poorly fitted or top-dose-only effect, or another doubt; inactive = no such curve, though single readings can be large; an effect the other way counts as inactive or inconclusive. Potency is the fitted concentration of half-maximal effect.

SMILES	HT1080-NT tox	KB-3-1 tox	MCF10A rerep	SW480 rerep	KB-V1 MDR tox	HT1080 IDH1KD tx
CS(=O)(=O)N(Cc1ccc(Cl)cc1)c1ccc(C(=O)NCCSc2ccccn2)cc1	-19%	u	u	u	5.8µM*	u
O=Cc1cc(-c2ccccc2)[nH]c1-c1ccccc1	21%	i	6.5µM*	-5%	i	20%
O=C(C1=C[C@@H](c2ccccc2)C[C@@H](OCc2ccc(CO)cc2)O1)N1CCN(Cc2ccc3c(c2)OCO3)CC1	u	10µM*	u	u	u	16µM*
CC(=O)c1cccc(-c2ccnc3c2CC(C(=O)NCc2cccs2)O3)c1 (configuration not stated)	u	1µM*	x	x	2.3µM*	u
CCCCSc1nc(SCC(=O)NCc2ccco2)c2c3c(sc2n1)COC(C)(CC)C3 (configuration not stated)	1%	i	4%	-10%	i	-3%
O=C(NCCN1C(=O)S/C(=C\c2ccc(Cl)c(Cl)c2)C1=O)c1cnccn1	-2%	i	u	2%	i	-3%
CCC(CC)NC(=O)C1CCN(S(=O)(=O)c2cccs2)CC1	6%	i	-1%	-1%	i	4%
COc1ccc(CN2C(=O)C(C)Nc3ncnc(N4CCN(c5ccccc5)CC4)c32)cc1 (configuration not stated)	-5%	i	8%	15%	i	-4%
COC(=O)c1c(NC(=O)CCC(=O)O)sc(Cc2ccccc2)c1C	-6%	i	2%	-2%	i	-3%
CCCc1nnc(SCC(=O)Nc2ccc(Cl)cc2Cl)o1	11%	i	-31%	-3%	i	8%
Cc1ncc(S(=O)(=O)c2ccccc2)c(-c2ccccc2)n1	11%	i	-4%	-3%	i	12%
Cc1ccc(S(=O)(=O)N2CCC(C(=O)Nc3ccc(Oc4ccccc4)cc3)CC2)cc1	x	i	x	x	u	x
CC1=CC(=O)C(C(C)C)=C/C1=N/OC(=O)c1cccc([N+](=O)[O-])c1	10µM*	i	2%	0%	i	-17%[9.24 µM]
Cc1ccc(Nc2nc(NCC3CC3)nc3ccsc23)c(C)c1	12µM*	21µM*	x	x	u	6.5µM*
O=c1oc(-c2cccs2)nc2sc3c(c12)CCCC3	-1%	i	18µM*	u	i	0%
COc1ccc(CCNC(=O)CCCn2c(=O)c3cccn3c3cccnc32)c(OC)c1	25%	i	-3%	-15%	i	4%
S=C(Nc1ccc(Cl)c(Cl)c1)NC1CCN(Cc2ccccc2)CC1	26µM*	u	u	u	u	23µM*
C[n+]1ccccc1/C=C1\Sc2ccccc2N1CCO	-26%	21µM*	16%	-1%	i	u
CC1(c2ccccc2)CC(C)(C)N2C(=O)/C(=C3\SC(=S)NC3=O)c3cccc1c32 (configuration not stated)	8%	i	3.3µM*	-5%	u	8%
COc1cc(/C=C(\C#N)c2nc3ccccc3[nH]2)cc(Br)c1OCc1ccccc1	u	i	18µM*	18µM*	i	u
S=C1SCN(Cc2cccs2)CN1Cc1cccs1	-6%	u	x	x	i	-9%
O=C(NCCCN1CCOCC1)c1ccc(/C=C2\Oc3ccccc3N(Cc3ccccc3F)C2=O)cc1	4%	i	5.2µM*	u	i	1%

Assay outcomes: PubChem BioAssay, National Center for Advancing Translational Sciences (NCATS)
